# In PubChem BioAssay (EPA / NIEHS):
# Results filed as inconclusive are left out. Some compounds were tested as several samples or in several runs, with calls that do not always agree. Activity calls are given as the source filed them. The calls were made as follows, unless noted: active = hit-call score of the fitted dose curve at least 0.9, where 1 is the maximum; inactive = score below 0.9.
# Tests used:
# [1] = TOX21_p53_BLA_p2_viability: Viability Assessment in the Tox21 HCT-116 p53 Agonism Beta-lactamase Assay, Phase 2 (AID 2283591; active = hit-call score of the fitted dose curve at least 0.9, where 1 is the maximum;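 also: actives lower the ATP signal meaning cytotoxicity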)
# Procedure, shortened: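 HCT116 p53-bla cells, 4000/well, dosed after 5 h plating (217-fold dilution of DMSO stocks) and incubated 16 h at 37C. Viability taken as cellular ATP by CellTiter-Glo luminescence after 30 min RT; signal loss marks cytotoxicity.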
# [2] = TOX21_p53_BLA_p3_viability: Viability Assessment in the Tox21 HCT-116 p53 Agonism Beta-lactamase Assay, Phase 3 (AID 2283593; active = hit-call score of the fitted dose curve at least 0.9, where 1 is the maximum;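 also: cells exposed to compound for 16 h before reading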)
# Procedure, shortened: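 HCT116 cells, 4000/well, dosed 5 h after plating by pin transfer (217-fold dilution from DMSO stock) and incubated 16 h at 37C, 5% CO2. Viability read as ATP luminescence with CellTiter-Glo after 30 min at room temperature.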
# [3] = target: Cellular tumor antigen p53 (Homo sapiens) (UniProt P04637); assay: TOX21_p53_BLA_p3_ratio: Tox21 HCT-116 p53 Agonism Beta-lactamase Assay, Ratio, Phase 3 (AID 2283596; active = hit-call score of the fitted dose curve at least 0.9, where 1 is the maximum)
# Sequence of Cellular tumor antigen p53 (Homo sapiens) (P04637 whole entry, looked up): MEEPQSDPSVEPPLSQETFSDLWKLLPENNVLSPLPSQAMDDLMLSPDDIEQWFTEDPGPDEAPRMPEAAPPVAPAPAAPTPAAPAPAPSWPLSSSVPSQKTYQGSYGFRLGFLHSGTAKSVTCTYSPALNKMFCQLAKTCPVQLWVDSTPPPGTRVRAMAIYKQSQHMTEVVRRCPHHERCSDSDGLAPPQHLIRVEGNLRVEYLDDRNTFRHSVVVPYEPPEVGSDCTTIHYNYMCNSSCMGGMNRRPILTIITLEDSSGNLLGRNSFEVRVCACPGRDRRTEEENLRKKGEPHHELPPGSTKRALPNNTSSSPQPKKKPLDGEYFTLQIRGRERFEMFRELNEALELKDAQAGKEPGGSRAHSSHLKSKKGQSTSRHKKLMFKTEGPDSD
# Procedure, shortened: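 Cells were seeded at 4000/well, rested 5 h at 37C, then dosed with DMSO compound solutions (217-fold dilution) for 16 h. CCF4-AM substrate was loaded for 2 h at room temperature, and the 460/530 nm emission ratio was fitted for gain of signal versus DMSO.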
# [4] = TOX21_p53_BLA_p4_viability: Viability Assessment in the Tox21 HCT-116 p53 Agonism Beta-lactamase Assay, Phase 4 (AID 2283597; active = hit-call score of the fitted dose curve at least 0.9, where 1 is the maximum;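 also: hits lower the luminescence signal meaning cytotoxicity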)
# Procedure, shortened: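 4000 HCT116 cells per well; 5 h attachment; compounds from DMSO, 217-fold dilution; 16 h at 37C. Then CCF4-AM, 2 h RT, followed by CellTiter-Glo, 30 min RT, luminescence. Decrease = cytotoxicity.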
# [5] = TOX21_p53_BLA_p5_viability: Viability Assessment in the Tox21 HCT-116 p53 Agonism Beta-lactamase Assay, Phase 5 (AID 2283600; active = hit-call score of the fitted dose curve at least 0.9, where 1 is the maximum)
# Procedure, shortened: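 Decreased CellTiter-Glo luminescence denotes lost viability. Exposure: 16 h at 37C, 5% CO2, with compounds from DMSO stocks diluted 217-fold in wells of 4000 cells.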
# [6] = CCTE_Shafer_MEA_dev_firing_rate_mean: CCTE's Neural Network Formation Assay for Mean Firing Rate, Shafer Lab (AID 2284031)
# Procedure, shortened: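 Extracellular spike frequency, AUC over DIV 5–12 recordings, in rat cortical neuron MEA cultures dosed from plating; loss direction vs DMSO.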
# [7] = CCTE_Shafer_MEA_dev_per_burst_spike_percent: CCTE's Neural Network Formation Assay for Percent of Spikes in a Burst, Shafer Lab (AID 2284032)
# Procedure, shortened: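 Value is trapezoidal AUC over recordings on days 5, 7, 9 and 12 of the well-mean fraction of spikes falling in single-electrode bursts; rat cortical cultures exposed continuously from plating, treatment renewed DIV 5 and 9, fitted downward against DMSO.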
# [8] = CCTE_Shafer_MEA_dev_burst_rate: CCTE's Neural Network Formation Assay for Burst Rate, Shafer Lab (AID 2284042)
# Procedure, shortened: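 Cells plated, treated day 0; recorded DIV 5, 7, 9, 12; fed and re-treated DIV 5, 9. Endpoint: bursts per recording time, active-electrode well mean, trapezoidal AUC, fitted in decreasing direction against DMSO baseline.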
# [9] = CCTE_Shafer_MEA_dev_per_burst_interspike_interval: CCTE's Neural Network Formation Assay for Burst Interspike Interval, Shafer Lab (AID 2284044)
# Procedure, shortened: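 Primary rat cortical neurons on 48-well MEA plates, exposed from day 0 through day 12, treatment renewed at DIV 5 and 9. Within-burst interspike interval recorded days 5, 7, 9, 12, well-averaged, summarised as AUC; negative fit versus DMSO.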
# [10] = CCTE_Shafer_MEA_dev_burst_duration_mean: CCTE's Neural Network Formation Assay for Mean Burst Duration, Shafer Lab (AID 2284045);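 as to AC50: curve fitted for loss meaning shorter burst duration than DMSO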
# Procedure, shortened: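 Rat cortical cultures, 1.5 x 10^5 cells/well with laminin drop; continuous dosing days 0–12, media plus treatment refreshed DIV 5, 9. AxIS adaptive spike detection; mean single-electrode burst duration, AUC over four recordings, negative direction vs DMSO.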
# [11] = CCTE_Shafer_MEA_dev_interburst_interval_mean: CCTE's Neural Network Formation Assay for Mean Interburst Interval, Shafer Lab (AID 2284046);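 also: well-mean interburst interval of bursting electrodes as AUC over four recording days; curve fitted for decrease in interburst interval relative to DMSO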
# Procedure, shortened: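 Developing rat cortical networks on 48-well MEAs receive compound from the day of plating. Burst intervals from each active electrode are averaged per well, and AUC over the recording days is fitted in the negative direction against DMSO.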
# [12] = CCTE_Shafer_MEA_dev_inter_network_spike_interval_mean: CCTE's Neural Network Formation Assay for Mean Inter-network Spike Interval, Shafer Lab (AID 2284047)
# Procedure, shortened: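 Rat cortical cultures, 1.5 x 10^5 cells/well on 48-well MEA plates; continuous exposure days 0–12, medium and compound refreshed DIV 5, 9. Mean time between consecutive network-spike peaks; AUC across DIV 5/7/9/12; DMSO baseline, negative fitting direction.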
# [13] = CCTE_Shafer_MEA_dev_network_spike_number: CCTE's Neural Network Formation Assay for Number of Network Spikes, Shafer Lab (AID 2284048);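 also: synchronized bursts across electrodes counted on days 5 7 9 12 and integrated as AUC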
# Procedure, shortened: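 Rat cortical primary cultures on 48-well MEA (16 electrodes/well); continuous exposure DIV 0–12, full medium and treatment exchange DIV 5, 9. Readout: network spike count, AxIS adaptive detection, recordings DIV 5/7/9/12 collapsed to AUC; loss-of-signal fit, DMSO baseline.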
# [14] = CCTE_Shafer_MEA_dev_network_spike_peak: CCTE's Neural Network Formation Assay for Mean Number of Electrodes in Network Spike, Shafer Lab (AID 2284049)
# Procedure, shortened: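 Network-spike peak electrode count from recordings on days 5, 7, 9 and 12 was combined as trapezoidal area under the curve. Rat cortical cultures were treated continuously from plating, with compound renewed at each feed (DIV 5, 9); fits versus DMSO.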
# [15] = CCTE_Shafer_MEA_dev_spike_duration_mean: CCTE's Neural Network Formation Assay for Mean Spike Duration, Shafer Lab (AID 2284051);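 also: mean network spike duration pooled as area under curve over DIV 5 to 12 recordings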
# Procedure, shortened: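 Readout is the average length of network spikes, clustered firing across electrodes, summed over DIV 5, 7, 9 and 12 as area under the curve. Neurons from rat cortex developed networks on MEA plates under continuous 12-day exposure.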
# [16] = CCTE_Shafer_MEA_dev_network_spike_duration_std: CCTE's Neural Network Formation Assay for Standard Deviation of Network Spike Duration, Shafer Lab (AID 2284052);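 also: area under curve of spike duration SD across recording days 5 to 12; hits are decreases in network spike duration SD versus DMSO vehicle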
# Procedure, shortened: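 Read-out is the trapezoidal area-under-the-curve across recordings made on days 5, 7, 9 and 12, fitted in the negative direction against DMSO baseline. Neurons were primary rat cortical cells treated from day 0, with treatment renewed at each feed.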
# [17] = CCTE_Shafer_MEA_dev_per_network_spike_spike_number_mean: CCTE's Neural Network Formation Assay for Mean Number of Spikes in a Network Spike, Shafer Lab (AID 2284053)
# Procedure, shortened: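 Continuous twelve-day exposure of developing rat cortical networks grown over 16 microelectrodes per well; spontaneous firing is captured at four time points, and the per-network-spike spike number is integrated over development by trapezoidal AUC.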
# [18] = CCTE_Shafer_MEA_dev_per_network_spike_spike_percent: CCTE's Neural Network Formation Assay for Percent of Spikes in a Network Spike, Shafer Lab (AID 2284054)
# Procedure, shortened: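 Read-out: percent of spikes falling in a 0.05 s window at network-spike peak, from spontaneous MEA recordings on days 5, 7, 9 and 12; trapezoidal AUC; loss of signal versus DMSO. Rat cortical cultures, compound present throughout.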
# [19] = CCTE_Shafer_MEA_dev_LDH: CCTE's Lactate Dehydrogenase Assay for Cytotoxicity in the Neural Network Formation Assay, Shafer Lab (AID 2284068; active = hit-call score of the fitted dose curve at least 0.9, where 1 is the maximum;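 also: exposure for twelve days from plating with re-dosing on DIV 5 and 9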)
# Procedure, shortened: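 Cytotoxicity companion to network-formation recordings: rat cortical neurons received compound over 12 days of development, re-dosed at DIV 5 and 9 feeds. Viability was inferred from LDH enzyme activity relative to DMSO.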
# [20] = IUF_NPC1b_proliferation_BrdU_72hr: Leibniz Research Institute for Environmental Medicine (IUF) 72-hour Neural Progenitor Cell Bromodeoxyuridine (BrdU) Proliferation Assay (NPC1b) (AID 2284207)
# Procedure, shortened: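 Luminescent BrdU ELISA measured DNA synthesis during the last 16 h of a 72 h exposure of primary human neural progenitor spheres grown with EGF and FGF. Signal was fitted relative to DMSO controls.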
# [21] = IUF_NPC1a_proliferation_area_72hr: Leibniz Research Institute for Environmental Medicine (IUF) 72-hour Neural Progenitor Cell Proliferation Area Assay (NPC1a) (AID 2284208)
# Procedure, shortened: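 Single 0.25–0.35 mm human fetal neural progenitor spheres in proliferation medium with EGF and FGF, exposed 72 h from plating without renewal at 37C, pH 7.2-7.6. Sphere area growth measured by automated phase-contrast imaging, relative to DMSO.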
# [22] = IUF_NPC1_viability_72hr: Viability Assessment at 72 hours in the Leibniz Research Institute for Environmental Medicine (IUF) Neural Progenitor Cell Proliferation Assay (NPC1) (AID 2284209)
# Procedure, shortened: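 Three-day continuous exposure of human neural progenitor spheres under EGF/FGF-driven proliferation; cell viability scored by alamar blue signal versus DMSO.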
# [23] = CCTE_Mundy_HCI_Cortical_Synap_Neur_Matur_NeuriteSpotCountPerNeuriteLength: CCTE's Synaptogenesis and Neurite Maturation Assay in rat cortical cells for Neurite Spot Count per Neurite Length, Mundy Lab (AID 2284210)
# Procedure, shortened: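 Read-out: synaptophysin puncta counted along MAP2-stained neurites, normalised to neurite length, by automated high-content imaging. Rat cortical cells; AraC DIV 5; chemical dosing DIV 7; termination DIV 12. DMSO baseline.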
# [24] = CCTE_Mundy_HCI_Cortical_Synap_Neur_Matur_BPCount: CCTE's Synaptogenesis and Neurite Maturation Assay in rat cortical cells for Branch Point Count, Mundy Lab (AID 2284211)
# Procedure, shortened: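 In this multiplexed morphology assay, cortical cells from rat receive chemicals at DIV 7 and are fixed at DIV 12, then immunostained and imaged; branch points are counted, with DMSO as baseline.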
compound,measurement,setting,value
C[C@H](CS)C(=O)N1CCC[C@H]1C(=O)O,outcome,[1],inactive
same,outcome,[2],inactive
same,outcome,[3],inactive
same,outcome,[4],inactive
same,outcome,[5],inactive
same,outcome,[6],inactive
same,outcome,[7],inactive
same,outcome,[8],inactive
same,outcome,[9],inactive
same,AC50,[10],21.6 µM (active)
same,outcome,[10],inactive
same,outcome,[11],inactive
same,outcome,[12],inactive
same,outcome,[13],inactive
same,outcome,[14],inactive
same,outcome,[15],inactive
same,outcome,[16],inactive
same,outcome,[17],inactive
same,outcome,[18],inactive
same,outcome,[19],inactive
same,outcome,[20],inactive
same,outcome,[21],inactive
same,outcome,[22],inactive
same,outcome,[23],inactive
same,outcome,[24],inactive
